# PubChem BioAssay (Tox21)
# Where “and” joins values, the source holds several entries; their conditions need not be identical. Equal entries are not always repeated. Inconclusive results are not listed. A call without a number means that no potency is given here. More than one record can exist for a structure, and the calls need not agree. Calls of active or inactive are those of the source. Unless noted, calls follow the shape of the dose curve; as a rule, active = well fitted curve in the direction sought with a large enough effect in the repeat runs; inconclusive = weak or mixed curves; inactive = no such curve, though single readings can be large; an effect the other way counts as inactive or inconclusive.
# Legend:
# [1] = qHTS assay to identify small molecule antagonists of the estrogen related receptor (ERR) signaling pathway from Tox21 library - cell viability counter screen (AID 1224834); also: nearly all actives have a fitted effect of over 30% in size
# Procedure, shortened: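 CellTiter-Fluor fluorescence, read after 30 min at 37 C, measures viability of ERR cells. Cells plated at 2,000/well and incubated 6 h before pin-tool compound addition, then exposed 17.5 hours at 37 C.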
# [2] = biological target: Luciferin 4-monooxygenase (Photinus pyralis) (UniProt P08659); assay: qHTS assay to identify small molecule inhibitors of firefly luciferase (AID 1224835); also: series mostly up to about 120 µM; nearly all actives have a fitted effect of over 25% in size
# Procedure, shortened: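 Biochemical qHTS: compounds run as interplate titrations against purified firefly enzyme, with D-luciferin and ATP each at its KM concentration. Light output recorded by CCD imaging.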
# [3] = qHTS assay to identify small molecule agonists of the constitutive androstane receptor (CAR) signaling pathway - cell viability counter screen (AID 1224836); also: series mostly up to about 92 µM; nearly all actives have a fitted effect of over 45% in size
# Procedure, shortened: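 HepG2 cells stably carrying hCAR and a CYP2B6-2.2kb reporter; 15-concentration compounds plus PK11195 (final 0.75 uM), 23 hr at 37 C/5% CO2. Viability read by CellTiter-Fluor fluorescence.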
# [4] = qHTS assay to identify small molecule antagonists of the constitutive androstane receptor (CAR) signaling pathway - cell viability counter screen (AID 1224837); also: series mostly up to about 92 µM; nearly all actives have a fitted effect of over 45% in size
# Procedure, shortened: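 Cytotoxicity counter-screen: CellTiter-Fluor fluorescence after 23 h compound exposure (15-point qHTS) in double-stable HepG2-CYP2B6-hCAR cells, with 50 nM CITCO added.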
# [5] = biological target: Nuclear receptor subfamily 1 group I member 3 (Homo sapiens) (UniProt Q14994); assay: qHTS assay to identify small molecule antagonists of the constitutive androstane receptor (CAR) signaling pathway (AID 1224838);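 also: HepG2 cells stably expressing hCAR with CYP2B6 luciferase reporter stimulated by CITCO; nearly all actives have a fitted effect of over 40% in size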; also: potency is read from the fitted curve at half-maximal effect
# Procedure, shortened: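 Antagonism measured as luciferase signal (ONE-Glo, 30 min, room temperature) in CAR-stimulated cells: HepG2-CYP2B6-hCAR double-stable line exposed 24 hr at 37 C to compound in a 15-point series plus 50 nM CITCO.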
# [6] = biological target: Nuclear receptor subfamily 1 group I member 3 (Homo sapiens) (UniProt Q14994); assay: qHTS assay to identify small molecule agonists of the constitutive androstane receptor (CAR) signaling pathway (AID 1224839);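 also: HepG2 cells stably carrying human CAR and a CYP2B6 luciferase reporter; series mostly up to about 92 µM; nearly all actives have a fitted effect of over 15% in size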
# Procedure, shortened: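 HepG2 cells stably co-transfected with hCAR and a CYP2B6-2.2kb luciferase reporter; compounds at 15 concentrations with 0.75 uM PK11195 present. After 24 hr at 37 C, luciferase read by ONE-Glo luminescence.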
# [7] = qHTS assay to identify small molecule antagonists of the estrogen related receptor signaling pathway with the pleiotropic PPARgamma coactivator (PGC) from Tox21 10K library - cell viability counter screen (AID 1224840; active = well fitted cell-killing curve with a large enough effect in the repeat runs, not every such curve was filed as active; also: nearly all actives have a fitted effect of over 40% in size)
# Procedure, shortened: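 Counter-screen for cytotoxicity: after 17.5 h compound exposure at 37 C, CellTiter-Fluor reagent added to PGC/ERR cells for 30 min and fluorescence read. Cells were seeded at 2,000 per well 6 h before dosing.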
# [8] = qHTS assay to identify small molecule antagonists of the estrogen related receptor signaling pathway with the pleiotropic PPARgamma coactivator (PGC) from Tox21 10K library (AID 1224841; call rule not given here; also: series mostly up to about 92 µM; actives are mostly falling curves and most rising ones were filed inactive; nearly all actives have a fitted effect of over 50% in size)
# Procedure, shortened: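 Luminescence (One-Glo, 30 min at room temperature) after 18 h compound treatment at 37 C of PGC/ERR reporter cells plated at 2,000 cells/well and settled 6 h beforehand.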
# [9] = qHTS assay to identify small molecule agonists of the estrogen related receptor signaling pathway with the pleiotropic PPARgamma coactivator (PGC) from Tox21 10K library (AID 1224842); also: nearly all actives have a fitted effect of over 15% in size
# Procedure, shortened: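 PGC/ERR reporter cell line, 2,000 cells per well, incubated 6 h at 37 C before 23 nL compound in DMSO was added. After 18 h at 37 C, One-Glo luminescence read following 30 min at room temperature.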
# [10] = biological target: Thyrotropin receptor (Homo sapiens) (UniProt P16473); assay: qHTS assay to identify small molecule agonists of the thyroid stimulating hormone receptor (TSHR) signaling pathway (AID 1224843; calls by dose curve; also: nearly all actives have a fitted effect of over 45% in size)
# Procedure, shortened: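 HEK293/TSHR, 800 cells/well; cpd 30 min RT; add cAMP-d2 + anti-cAMP-cryptate, 1 h RT; fluorescence read on plate reader. 15-pt titration, n=3.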
# Nuclear receptor subfamily 1 group I member 3 (Homo sapiens), sequence (Q14994 whole entry, looked up): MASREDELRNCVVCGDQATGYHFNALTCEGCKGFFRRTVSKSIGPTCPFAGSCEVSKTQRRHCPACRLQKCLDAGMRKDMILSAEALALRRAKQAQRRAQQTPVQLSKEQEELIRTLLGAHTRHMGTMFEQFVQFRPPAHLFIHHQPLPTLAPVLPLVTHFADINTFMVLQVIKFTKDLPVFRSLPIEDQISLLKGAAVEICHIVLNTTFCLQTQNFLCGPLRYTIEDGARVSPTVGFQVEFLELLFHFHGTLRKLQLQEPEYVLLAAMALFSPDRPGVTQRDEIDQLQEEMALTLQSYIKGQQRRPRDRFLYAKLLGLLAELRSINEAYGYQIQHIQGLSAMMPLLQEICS
# Luciferin 4-monooxygenase (Photinus pyralis), sequence (P08659 whole entry, looked up): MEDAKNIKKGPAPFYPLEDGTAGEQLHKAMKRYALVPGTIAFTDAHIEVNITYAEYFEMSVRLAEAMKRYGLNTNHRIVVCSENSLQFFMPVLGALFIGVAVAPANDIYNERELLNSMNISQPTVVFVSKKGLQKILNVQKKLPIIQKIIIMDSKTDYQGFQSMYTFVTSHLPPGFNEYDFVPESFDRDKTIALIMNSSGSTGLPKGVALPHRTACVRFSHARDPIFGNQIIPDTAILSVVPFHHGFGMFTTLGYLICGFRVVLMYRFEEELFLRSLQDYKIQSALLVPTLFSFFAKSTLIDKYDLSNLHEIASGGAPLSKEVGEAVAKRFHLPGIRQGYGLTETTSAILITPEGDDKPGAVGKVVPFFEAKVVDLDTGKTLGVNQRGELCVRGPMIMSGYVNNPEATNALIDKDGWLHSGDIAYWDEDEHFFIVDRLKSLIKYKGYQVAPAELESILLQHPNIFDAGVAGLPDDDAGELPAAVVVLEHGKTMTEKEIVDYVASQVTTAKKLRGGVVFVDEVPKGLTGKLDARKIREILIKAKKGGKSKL
# Thyrotropin receptor (Homo sapiens), sequence (P16473 whole entry, looked up): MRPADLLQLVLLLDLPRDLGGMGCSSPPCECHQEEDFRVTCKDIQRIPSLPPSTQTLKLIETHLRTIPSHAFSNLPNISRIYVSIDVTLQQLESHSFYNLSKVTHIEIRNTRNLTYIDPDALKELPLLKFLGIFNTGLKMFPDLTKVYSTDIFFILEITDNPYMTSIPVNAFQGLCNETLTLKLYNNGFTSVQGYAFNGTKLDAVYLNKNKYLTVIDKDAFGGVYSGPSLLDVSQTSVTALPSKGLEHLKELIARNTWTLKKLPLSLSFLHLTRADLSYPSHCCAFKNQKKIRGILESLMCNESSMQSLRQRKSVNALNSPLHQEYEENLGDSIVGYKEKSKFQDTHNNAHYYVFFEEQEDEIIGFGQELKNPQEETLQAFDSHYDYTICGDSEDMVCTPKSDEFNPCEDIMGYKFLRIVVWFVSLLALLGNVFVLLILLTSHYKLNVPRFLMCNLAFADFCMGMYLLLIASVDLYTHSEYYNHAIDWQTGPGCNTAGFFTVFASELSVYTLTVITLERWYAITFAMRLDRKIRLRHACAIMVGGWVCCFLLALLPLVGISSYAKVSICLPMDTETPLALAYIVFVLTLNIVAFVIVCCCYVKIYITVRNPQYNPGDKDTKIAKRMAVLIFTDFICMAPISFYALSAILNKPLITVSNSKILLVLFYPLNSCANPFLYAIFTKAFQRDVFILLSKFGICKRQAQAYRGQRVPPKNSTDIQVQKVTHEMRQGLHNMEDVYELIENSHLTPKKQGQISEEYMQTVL
compound,measurement,setting,value
CCOC(=O)c1ccc(C)cc1,Potency,[1],inactive
same,Potency,[2],inactive
same,Potency,[3],inactive
same,Potency,[4],inactive
same,Potency,[5],inactive
same,Potency,[6],inactive
same,Potency,[7],inactive
same,Potency,[8],inactive
same,outcome,[9],inactive
COc1ccc2c(c1)CCCC2=O,Potency,[1],inactive
same,Potency,[2],inactive
same,Potency,[3],inactive
same,Potency,[4],inactive
same,Potency,[5],inactive
same,Potency,[6],inactive
same,Potency,[7],inactive
same,Potency,[8],inactive
same,outcome,[9],inactive
O=C(O)CNC(=O)c1ccc([N+](=O)[O-])cc1,Potency,[1],inactive
same,Potency,[2],inactive
same,Potency,[3],inactive
same,Potency,[4],inactive
same,Potency,[5],inactive
same,Potency,[6],inactive
same,Potency,[7],inactive
same,Potency,[8],inactive
same,outcome,[9],inactive
C[N+](C)(C)CCCCCC[N+](C)(C)C,Potency,[1],inactive
same,Potency,[2],inactive
same,Potency,[3],inactive
same,Potency,[4],inactive
same,Potency,[5],inactive and 26.6 µM (active)
same,Potency,[6],inactive
same,Potency,[7],inactive
CC(C[N+](C)(C)C)OC(N)=O (stereo not given),Potency,[1],inactive
same,Potency,[2],inactive
same,Potency,[3],inactive
same,Potency,[4],inactive
same,Potency,[5],inactive
same,Potency,[6],inactive
same,Potency,[7],inactive
same,Potency,[8],inactive
same,outcome,[9],inactive
CCCCCOC(=O)CCCCC,Potency,[1],inactive
same,Potency,[2],inactive
same,Potency,[3],inactive
same,Potency,[4],inactive
same,Potency,[5],inactive
same,Potency,[6],inactive
same,Potency,[7],inactive
same,Potency,[8],inactive
O=C1CCCC(=O)C1,Potency,[1],inactive
same,Potency,[2],inactive
same,Potency,[3],inactive
same,Potency,[4],inactive
same,Potency,[5],inactive
same,Potency,[6],inactive
same,Potency,[7],inactive
same,Potency,[8],inactive
same,outcome,[9],inactive
CCOC(=O)C(=O)OCC,Potency,[1],inactive
same,Potency,[2],inactive
same,Potency,[3],inactive
same,Potency,[4],inactive
same,Potency,[5],inactive
same,Potency,[6],inactive
same,Potency,[7],inactive
same,Potency,[8],inactive
same,outcome,[9],inactive
same,Potency,[10],inactive
CN(C)CCCSc1ccccc1NC(=O)/C=C/c1ccccc1,Potency,[1],inactive
same,Potency,[2],inactive
same,Potency,[3],inactive
same,Potency,[4],inactive
same,Potency,[5],inactive
same,Potency,[6],inactive
same,Potency,[7],inactive
same,Potency,[8],inactive
same,outcome,[9],inactive
same,Potency,[10],inactive
CCC(C)S (stereo not given),"viability change, negative = cytotoxic",[1],1.27% [at 3.27 µM] (inactive)
same,"activity change, negative = inhibition",[2],5.34% [at 4.07 µM] (inactive)
same,"viability change, negative = cytotoxic",[3],6.36% [at 3.27 µM] (inactive)
same,"activity change, negative = cytotoxicity",[4],4.49% [at 3.26 µM] (inactive)
same,"activity, negative = inhibition",[5],-7.32% [at 3.26 µM] (inactive)
same,activation,[6],0.262% [at 3.27 µM] (inactive)
same,"viability change, negative = cytotoxic",[7],2.53% [at 3.27 µM] (inactive)
same,"activity, negative = inhibition",[8],1.33% [at 3.27 µM] (inactive)
same,activation,[9],0.822% [at 3.27 µM] (inactive)
same,activation,[10],-2.63% [at 3.27 µM] (inactive)
N=C(N)c1ccc(OCCCOc2ccc(C(=N)N)cc2)cc1,Potency,[1],inactive
same,Potency,[2],inactive
same,Potency,[3],inactive
same,Potency,[4],inactive
same,Potency,[5],inactive
same,Potency,[6],inactive
same,Potency,[7],inactive
same,Potency,[8],inactive
same,outcome,[9],inactive
same,Potency,[10],inactive
CC(=O)Nc1ccc(S(N)(=O)=O)cc1,Potency,[1],inactive
same,Potency,[2],inactive
same,Potency,[3],inactive
same,Potency,[4],inactive
same,Potency,[5],inactive
same,Potency,[6],inactive
same,Potency,[7],inactive
same,Potency,[8],inactive
same,outcome,[9],inactive
same,Potency,[10],inactive
OCCCC1CCCCC1,Potency,[1],inactive
same,Potency,[2],inactive
same,Potency,[3],inactive
same,Potency,[4],inactive
same,Potency,[5],inactive
same,Potency,[6],inactive
same,Potency,[7],inactive
same,Potency,[8],inactive
same,outcome,[9],inactive
same,Potency,[10],inactive
Cc1cccn2c(=O)c(-c3nnn[nH]3)cnc12,"viability change, negative = cytotoxic",[1],0.715% [at 19 µM] (inactive)
same,"activity change, negative = inhibition",[2],1.24% [at 23.6 µM] (inactive)
same,"viability change, negative = cytotoxic",[3],10.1% [at 19 µM] (inactive)
same,"activity change, negative = cytotoxicity",[4],-0.444% [at 19 µM] (inactive)
same,"activity, negative = inhibition",[5],-0.816% [at 19 µM] (inactive)
same,activation,[6],2.7% [at 19 µM] (inactive)
same,"viability change, negative = cytotoxic",[7],11.8% [at 19 µM] (inactive)
same,"activity, negative = inhibition",[8],13.5% [at 19 µM] (inactive)
same,activation,[9],4.84% [at 19 µM] (inactive)
same,Potency,[10],inactive
Cc1cc(O)cc2c1O[C@](C)(CCC[C@H](C)CCC[C@H](C)CCCC(C)C)CC2,Potency,[1],inactive
same,Potency,[2],inactive
same,Potency,[3],inactive
same,Potency,[4],inactive
same,Potency,[5],inactive
same,Potency,[6],inactive
same,Potency,[7],inactive
same,Potency,[8],inactive
same,outcome,[9],inactive
same,Potency,[10],inactive
NS(=O)(=O)c1ccc(C(=O)O)cc1,Potency,[1],inactive
same,Potency,[2],inactive
same,Potency,[3],inactive
same,Potency,[4],inactive
same,Potency,[5],inactive
same,Potency,[6],inactive
same,Potency,[7],inactive
same,Potency,[8],inactive
same,outcome,[9],inactive
same,Potency,[10],inactive
O=C1CC2CC1C1CCCC21 (stereo not given),Potency,[1],inactive
same,Potency,[2],inactive
same,Potency,[3],inactive
same,Potency,[4],inactive
same,Potency,[5],inactive
same,Potency,[6],inactive
same,Potency,[7],inactive
same,Potency,[8],inactive
same,outcome,[9],inactive
same,Potency,[10],inactive
O=C(O)c1ccccc1OP(=O)(O)O,Potency,[1],inactive
same,Potency,[2],inactive
same,Potency,[3],inactive
same,Potency,[4],inactive
same,Potency,[5],inactive
same,Potency,[6],inactive
same,Potency,[7],inactive
same,Potency,[8],inactive
same,outcome,[9],inactive
same,Potency,[10],inactive
CCCN1CCCC[C@H]1C(=O)Nc1c(C)cccc1C,Potency,[1],inactive
same,Potency,[2],inactive
same,Potency,[3],inactive
same,Potency,[4],inactive
same,Potency,[5],inactive
same,Potency,[6],inactive
same,Potency,[7],inactive
same,Potency,[8],inactive
same,outcome,[9],inactive
same,Potency,[10],inactive
CCCC(=O)O[C@]1(C(=O)CO)CC[C@H]2[C@@H]3CCC4=CC(=O)CC[C@]4(C)[C@H]3[C@@H](O)C[C@@]21C,Potency,[1],inactive
same,Potency,[2],inactive
same,Potency,[3],inactive
same,Potency,[4],inactive
same,Potency,[5],inactive
same,Potency,[6],inactive
same,Potency,[7],inactive
same,Potency,[8],inactive
same,outcome,[9],inactive
same,Potency,[10],inactive
Cn1c(N)c(N=O)c(=O)n(C)c1=O,Potency,[1],inactive
same,Potency,[2],inactive
same,Potency,[3],inactive
same,Potency,[4],inactive
same,Potency,[5],inactive
same,Potency,[6],inactive
same,Potency,[7],inactive
same,Potency,[8],inactive
same,outcome,[9],inactive
same,Potency,[10],inactive
CC(C)=CCCC(C)CC(=O)O (stereo not given),Potency,[1],inactive
same,Potency,[2],inactive
same,Potency,[3],inactive
same,Potency,[4],inactive
same,Potency,[5],inactive
same,Potency,[6],inactive
same,Potency,[7],inactive
same,Potency,[8],inactive
same,outcome,[9],inactive
same,Potency,[10],inactive
COc1cc(C(=O)N2CCCCCCC2)cc(OC)c1OC,Potency,[1],inactive
same,Potency,[2],inactive
same,Potency,[3],inactive
same,Potency,[4],inactive
same,Potency,[5],inactive
same,Potency,[6],inactive
same,Potency,[7],inactive
same,Potency,[8],inactive
same,outcome,[9],inactive
same,Potency,[10],inactive
CCc1nccnc1CC,"viability change, negative = cytotoxic",[1],6.79% [at 19 µM] (inactive)
same,"activity change, negative = inhibition",[2],1.9% [at 23.6 µM] (inactive)
same,"viability change, negative = cytotoxic",[3],4.25% [at 19 µM] (inactive)
same,"activity change, negative = cytotoxicity",[4],-1.21% [at 19 µM] (inactive)
same,"activity, negative = inhibition",[5],-16.5% [at 19 µM] (inactive)
same,activation,[6],-0.0673% [at 19 µM] (inactive)
same,"viability change, negative = cytotoxic",[7],1.05% [at 19 µM] (inactive)
same,"activity, negative = inhibition",[8],4.39% [at 19 µM] (inactive)
same,activation,[9],1.3% [at 19 µM] (inactive)
same,Potency,[10],inactive
